Test results reported in PubChem BioAssay (Tox21).
Several values for one entry are separate records, joined by “and”; a condition that tells them apart may be missing. Equal entries are not always repeated. Activity calls are given as the source filed them. Unless noted, calls come from the whole dose curve; as a rule, active = well fitted curve in the direction sought with a large enough effect in the repeat runs; inconclusive = weak or mixed curves; inactive = no such curve, though single readings can be large; an effect the other way counts as inactive or inconclusive.

Columns and labels:
[1] = qHTS assay for small molecule agonists of the p53 signaling pathway (AID 651631; calls by dose curve; note: nearly all actives have a fitted effect of over 15% in size; note: potency is the fitted concentration of half-maximal effect)
Outline: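 We treat p53RE-bla HCT-116 cells with compounds for 16 h at 37 °C, add LiveBLAzer B/G FRET substrate for 2 h at room temperature, and measure fluorescence intensity.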

[2] = qHTS assay for small molecules that induce genotoxicity in human embryonic kidney cells expressing luciferase-tagged ATAD5 (AID 651632); note: nearly all actives have a fitted effect of over 15% in size
Outline: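 Cells were seeded at 2,000 per well, dosed with compound, and incubated 16 hr at 37C in 5% CO2. Luciferase activity was then quantified after a 30 min room-temperature incubation with Amplite.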

[3] = qHTS assay for small molecules that induce genotoxicity in human embryonic kidney cells expressing luciferase-tagged ATAD5 - cell viability (AID 651634; calls by dose curve; note: nearly all actives have a fitted effect of over 25% in size; note: potency is the fitted concentration of half-maximal effect)
Outline: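 Cells (HEK293T, luciferase-tagged ATAD5) are seeded at 2,000 per well, dosed with compound or DMSO vehicle, and incubated 15.5 hr at 37C and 5% CO2. CellTiter-Fluor is added for 30 min before fluorescence is measured.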

[4] = qHTS assay for small molecule disruptors of the mitochondrial membrane potential - cell viability (AID 720634; calls by dose curve;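 note: human HepG2 liver cancer cells; nearly all actives have a fitted effect of over 20% in size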)
Outline: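 Cytotoxicity was measured by ATP quantitation in HepG2 wells that had first been treated with compound for 1 hr and stained with m-MPI dye; CellTiter-Glo incubation was 30 min at room temperature.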

[5] = qHTS assay for small molecule disruptors of the mitochondrial membrane potential (AID 720635); note: potency is the fitted concentration of half-maximal effect
Outline: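 HepG2 cells exposed to compound 1 hr at 37C, then Mito-MPS dye 30 min. Ratio read of aggregate (540/590 nm) versus monomer (490/535 nm) fluorescence.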

[6] = qHTS assay to test for compound auto fluorescence at 590 nm (red) in HepG2 cells (AID 720674)
Outline: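 HepG2 cells, 2,000 per well in MEM with 10% FBS, attached overnight at 37 C, then got 23 nL compound or DMSO. After 1 hr at 37 C, 5% CO2, red fluorescence was read at 540/590 nm against Rose Bengal sodium as reference.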

[7] = qHTS assay to test for compound auto fluorescence at 535 nm (green) in HepG2 cells (AID 720675)
[8] = qHTS assay to test for compound auto fluorescence at 460 nm (blue) in HEK293 cells (AID 720678); note: potency is the fitted concentration of half-maximal effect
Outline: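 Measured: blue fluorescence (Ex 405/Em 460 nm) of compound-treated HEK293 cells, incubated overnight at 37C with 5% CO2 and scaled to triamterene equivalents.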

[9] = qHTS assay to test for compound auto fluorescence at 590 nm (red) in HEK293 cells (AID 720679)
Outline: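 Using HEK293 cells at 2,000 per well, the screen added 23 nL of each compound after cell attachment and incubated overnight (37C, 5% CO2). The plate reader then captured red-label fluorescence, Ex/Em 540/590nm.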

[10] = qHTS assay to test for compound auto fluorescence at 535 nm (green) in HEK293 cells (AID 720680)
[11] = qHTS assay to test for compound auto fluorescence at 460 nm (blue) in HEK293 cell free culture (AID 720681); note: potency is the fitted concentration of half-maximal effect
Outline: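 Compounds were added to cell-free DMEM with 10% FBS and fluorescence read directly. The blue channel used 405 nm excitation and 460 nm emission, with triamterene as the reference fluorophore.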

[12] = qHTS assay to test for compound auto fluorescence at 535 nm (green) in HEK293 cell free culture (AID 720682)
Outline: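 Green-channel intensity (Ex/Em 485/535 nm) was recorded from compound-treated wells containing only DMEM with 10% FBS. Fluorescein provided the equivalency standard.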

[13] = qHTS assay to test for compound auto fluorescence at 590 nm (red) in HEK293 cell free culture (AID 720683)
Outline: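 Cell-free wells of DMEM with 10% FBS received compound, and intrinsic fluorescence was read at excitation/emission 540/590 nm. Values expressed as equivalence to Rose Bengal sodium.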

[14] = qHTS assay to test for compound auto fluorescence at 590 nm (red) in HepG2 cell free culture (AID 720684)
Outline: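 Auto fluorescence equivalency versus Rose Bengal sodium, red channel Ex/Em 540/590 nm; compounds in cell-free MEM/10% FBS; DMSO vehicle control.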

[15] = qHTS assay to test for compound auto fluorescence at 460 nm (blue) in HepG2 cell free culture (AID 720685); note: potency is the fitted concentration of half-maximal effect
Outline: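 Cell-free plates of MEM plus 10% FBS received 23 nL compound or DMSO vehicle; blue-channel (405/460 nm) intensity scored against triamterene as reference fluorophore.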

[16] = qHTS assay to test for compound auto fluorescence at 460 nm (blue) in HepG2 cells (AID 720687); note: potency is the fitted concentration of half-maximal effect
Outline: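 HepG2 cells in MEM with 10% FBS, attached overnight at 37 C, were exposed to compound or DMSO for 1 hr at 37 C, 5% CO2. Blue fluorescence was read at 405/460 nm, with triamterene as reference fluorophore.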

[17] = target: Glucocorticoid receptor (Homo sapiens) (UniProt P04150); assay: qHTS assay to identify small molecule agonists of the glucocorticoid receptor (GR) signaling pathway (AID 720691; active = well fitted activation curve with a large enough effect in the signal ratio in the repeat runs, not every such curve was filed as active; inconclusive = weak or mixed curves, or effect the other way; inactive = no such curve, though single readings can be large or run the other way; the % refers to the signal ratio; note: potency is the fitted concentration of half-maximal effect); details: GR-bla HeLa, beta-lactamase reporter ratio, 18 h; activation: at 62.4 µM (top of the series)
Sequence of Glucocorticoid receptor (Homo sapiens) (P04150 whole entry, looked up): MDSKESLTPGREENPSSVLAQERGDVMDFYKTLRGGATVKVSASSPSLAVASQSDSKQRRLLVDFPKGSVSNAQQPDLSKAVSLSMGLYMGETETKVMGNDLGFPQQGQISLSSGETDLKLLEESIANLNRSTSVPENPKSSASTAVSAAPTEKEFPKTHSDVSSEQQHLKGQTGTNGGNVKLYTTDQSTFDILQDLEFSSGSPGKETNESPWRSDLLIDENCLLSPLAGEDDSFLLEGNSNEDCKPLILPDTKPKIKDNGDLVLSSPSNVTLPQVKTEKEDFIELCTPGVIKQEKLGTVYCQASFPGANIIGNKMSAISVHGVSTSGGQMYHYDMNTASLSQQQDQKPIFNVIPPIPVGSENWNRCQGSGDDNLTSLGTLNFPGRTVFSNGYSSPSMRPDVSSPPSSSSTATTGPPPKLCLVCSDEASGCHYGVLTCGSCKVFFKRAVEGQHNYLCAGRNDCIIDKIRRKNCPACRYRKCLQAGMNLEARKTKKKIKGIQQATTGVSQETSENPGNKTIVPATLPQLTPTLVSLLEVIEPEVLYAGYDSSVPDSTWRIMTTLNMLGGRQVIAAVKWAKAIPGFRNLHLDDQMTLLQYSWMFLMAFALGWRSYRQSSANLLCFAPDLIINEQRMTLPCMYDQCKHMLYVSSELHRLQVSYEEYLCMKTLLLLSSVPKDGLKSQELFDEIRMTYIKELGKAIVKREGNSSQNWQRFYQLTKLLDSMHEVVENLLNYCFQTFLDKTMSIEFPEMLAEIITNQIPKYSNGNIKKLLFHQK
Outline: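 Steps: seed GR-bla HeLa cells, incubate 4 h at 37 C/5% CO2; pin-transfer DMSO-dissolved compounds; incubate 18 h at 37 C; add LiveBLAzer B/G FRET substrate; after 2 h at room temperature, measure fluorescence.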

[18] = target: Glucocorticoid receptor (Homo sapiens) (UniProt P04150); assay: qHTS assay to identify small molecule antagonists of the glucocorticoid receptor (GR) signaling pathway (AID 720692; active = well fitted inhibition curve with a large enough effect in the signal ratio in the repeat runs, not every such curve was filed as active; inconclusive = weak or mixed curves, or effect the other way; inactive = no such curve, though single readings can be large or run the other way; the % refers to the signal ratio; note: potency is the fitted concentration of half-maximal effect)
Outline: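 Antagonism was scored as loss of dexamethasone-driven (5 nM final) reporter signal in HeLa cells bearing a glucocorticoid response element–beta-lactamase construct, after 18 h compound exposure at 37 C and 2 h FRET substrate loading.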

[19] = qHTS assay to test for compound auto fluorescence at 535 nm (green) in HepG2 cell free culture (AID 720686)
[20] = qHTS assay for small molecule agonists of the p53 signaling pathway - cell viability (AID 651633; calls by dose curve; note: nearly all actives have a fitted effect of over 30% in size; note: potency is the fitted concentration of half-maximal effect)
Outline: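 p53RE-bla cells were treated with compound for 16 hours at 37 C. Cytotoxicity was then measured as CellTiter-Glo luminescence after 30 min at room temperature.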

Measured: Potency
Tags give direction and shape of the fitted curve or compound fluorescence and quenching.

NCCCC(=O)O
not listed: [19] | [20]
inactive: all other assays above

CN1C(=O)C[C@@H](C(=O)N[C@@H](Cc2cnc[nH]2)C(=O)N2CCC[C@H]2C(N)=O)NC1=O
not listed: [9] | [16] | [17] | [18] | [20]
inactive: all other assays above

COc1cccc2c1[C@@H]1CN(CCCCn3c(=O)[nH]c4c(sc5ncc(-c6ccccc6)nc54)c3=O)C[C@@H]1CO2
active: [20] 29.8 µM | [3] 26.6 µM | [5] 13.3 µM
not listed: [1] | [17] | [18]
inactive: all other assays above

O=C1OC(O)C(C(Cl)Cl)=C1Cl (configuration not stated)
active: [1] 14.1 µM | [20] 15.8 µM | [5] 63 µM | [18] 25.3 µM
not listed: [2] | [3] | [4] | [10] | [16] | [17]
inactive: all other assays above

O=C(Cn1cnnn1)N[C@@H]1C(=O)N2C(C(=O)O)=C(CSc3nncs3)CS[C@H]12
not listed: [17] | [18] | [20]
inactive: all other assays above

CC1(C)C[C@@H]1C(=O)N/C(=C\CCCCSC[C@H](N)C(=O)O)C(=O)O
not listed: [2] | [17] | [18]
inactive: all other assays above

C=C1[C@H](CO)[C@@H](O)C[C@@H]1n1cnc2c(=O)[nH]c(N)nc21
not listed: [16] | [20]
inactive: all other assays above

COc1cc(NS(C)(=O)=O)ccc1Nc1c2ccccc2nc2ccccc12
active: [1] 1.68 µM | [20] 18.8 µM | [5] 8.8 µM | [8] 11.2 µM [fluorescent] | [11] 12.6 µM | [15] 12.6 µM [fluorescent] | [16] 12.6 µM [fluorescent]
not listed: [2] | [3] | [17] | [18]
inactive: all other assays above

CCCCCCCCCCCCCC(=O)OCC(COP(=O)([O-])OCC[N+](C)(C)C)OC(=O)CCCCCCCCCCCCC (configuration not stated)
not listed: [16] | [20]
inactive: all other assays above

COC(=O)[C@H]1[C@H]2C[C@H]3c4[nH]c5ccccc5c4CCN3C[C@H]2CC[C@@H]1O
not listed: [3] | [6] | [10] | [17] | [18]
inactive: all other assays above

O=C(O)C[C@H](O)C[C@H](O)/C=C/c1c(C2CC2)nc2ccccc2c1-c1ccc(F)cc1
not listed: [5] | [17] | [18] | [20]
inactive: all other assays above

CCCCCCCCCCCC[n+]1ccc2ccccc2c1
active: [1] 26.6 µM | [3] 7.5 µM | [5] 2.98 µM
not listed: [17] | [18] | [20]
inactive: all other assays above

CC(=O)OCC(=O)[C@@]1(O)CC[C@H]2[C@@H]3C[C@H](C)C4=CC(=O)C=C[C@]4(C)[C@H]3[C@@H](O)C[C@@]21C
active: [17] 0.134 µM [inconclusive]
not listed: [18] | [20]
inactive: all other assays above

CO[C@H](C(=O)[C@@H](O)[C@@H](C)O)C1Cc2cc3cc(O[C@H]4C[C@@H](O[C@H]5C[C@@H](O)[C@H](O)[C@@H](C)O5)[C@@H](O)[C@@H](C)O4)c(C)c(O)c3c(O)c2C(=O)[C@H]1O[C@H]1C[C@@H](O[C@H]2C[C@@H](O[C@H]3C[C@](C)(O)[C@H](O)[C@@H](C)O3)[C@H](O)[C@@H](C)O2)[C@H](O)[C@@H](C)O1 (some centres not stated)
active: [1] 42.2 nM and 53.1 nM | [5] 27.8 µM
not listed: [6] | [17] | [18] | [20]
inactive: all other assays above
